HCV inh = HCV inhibition. Huh7.5.1 HCVcc-Cre infection, luciferase reporter, 44 h. Potency, µM (series often up to 41.8 µM), inactives show top-dose activity change, negative = inhibition, usual class: inhibitors. 340,000 compounds, 3.4% hits. AID 651820; further: on the % scale 0 is the no-effect control and ±100 the full control effect
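Seed cells (1,000/well) for 4 h; treat with compound and infect with HCVcc-Cre, moi about 0.5. Incubate 44 h, then detect luciferase activity.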
NS1 inh = influenza NS1 inhibition | Potency, µM (titrated, usually from 46.1 µM), for inactives: at the highest dose activity, positive = more growth | AID 2326 | 270,000 compounds, 0.4% hits; calls by dose curve; further: actives are rising curves; nearly all actives have a fitted effect of over 50% in size
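Recovery from NS1-induced slow growth read by OD600 in budding yeast switched to galactose assay medium (pH 6.0, -URA) at 1:100 dilution. Compound 23 nl per well; the matching strain lacking NS1 serves as control.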
SARS PLpro yeast = inhibitors of SARS-CoV papain-like protease in yeast | S. cerevisiae expressing SARS-CoV PLpro, growth rescue | Potency, µM (series often up to 32.9 µM), for inactives: top-dose activity, positive = growth rescue, most hits filed as activators | 330,000 compounds, 0.19% hits | AID 485353; calls by dose curve; further: 0% is about no effect; nearly all actives have a fitted effect of over 55% in size
Pf growth 96h = P. falciparum growth inhibition at 96 hours | P. falciparum luciferase reporter growth, 96 h | Potency, µM (highest dose often 28.7 µM), inactives show at the highest dose activity change, negative = inhibition, hits mostly inhibitors | 320,000 compounds, 6.9% hits | AID 504834; further: on the % scale 0 is the no-effect control and ±100 the full control effect
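Erythrocytes infected with luciferase-expressing P. falciparum were dispensed at 2% hematocrit and 0.05% parasitemia (final), then incubated with compounds 96 hours at 37 C in 5% CO2. Luminescence after detection reagent addition reported growth.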
AMA1-RON2 inh = disrupts binding of P. falciparum AMA1 to RON2 | AlphaScreen AMA1-biotinylated RON2 peptide binding | Potency, µM (highest dose often 58.2 µM), without a hit: at the top dose activity change, negative = inhibition, most hits filed as inhibitors | 360,000 compounds, 0.2% hits;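 further: 0% = vehicle wells and -100% = peptide control; nearly all actives have a fitted effect of over 45% in size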
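AMA1 (3D7) with his tag at 25 nM final met compounds first, then biotinylated RON2 peptide at 25 nM; detection used donor plus acceptor beads, 10 µg/mL apiece, read by AlphaScreen after 30 min at room temperature.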
Pf growth 48h = inhibits P. falciparum growth in the first generation, 48 h; Potency, µM (titrated, usually from 28.7 µM), for the others: at the highest dose activity change, negative = inhibition, usual class: inhibitors; 310,000 compounds, 5.9% hits; P. falciparum luciferase growth in erythrocytes, 48 h; further: on the % scale 0 is the no-effect control and ±100 the full control effect
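Cell-based growth assay: transgenic P. falciparum expressing firefly luciferase, cultured in red cells within RPMI 1640 containing 0.5% w/v Albumax, 24 mM bicarbonate and gentamycin. A drop in luciferase activity indicates inhibition.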
* marks the source's active call; other numbers are inactive results; i = inactive; ? = inconclusive; . = no result shown; [ ] = dose if it differs, or a comment. Shown are actives, neighbours in structure and some others; about 12% of the full set was active somewhere. Unless noted, the call rests on the fitted dose curve; in most records, active means well fitted curve in the direction sought with a large enough effect; inconclusive means small, poorly fitted or top-dose-only effect, or another doubt; inactive means no such curve, though single readings can be large; an effect the other way counts as inactive or inconclusive. Potency means the concentration at half of the fitted maximal effect.

SMILES | HCV inh | NS1 inh | SARS PLpro yeast | Pf growth 96h | AMA1-RON2 inh | Pf growth 48h
Cc1ccnc(NS(=O)(=O)c2ccc(NC(=O)C(C)(C)C)cc2)n1 | -3% | 2% | 1% | 48% | -12% | 1.9µM*
Cc1cc(/C=C2/NC(=O)NC2=O)c(C)n1C | 10% | . | -1% | 4.7µM* | -5% | 13%
O=C1C(Cc2ccccc2)Nc2ncnc(N3CCCCC3)c2N1Cc1ccc(Cl)cc1 (stereo not drawn) | -6% | . | -4% | 12µM* | 24% | 12µM*
CCC(=O)N(NC1=NS(=O)(=O)c2ccccc21)S(=O)(=O)c1ccc(C)cc1 | 17% | 9% | 1% | i | 24% | -14%
O=C(NC1CCCCC1)N1CCCC(c2nc3ccccc3[nH]2)C1 (stereo not drawn) | ? | -12% | 2% | 1.5µM* | 3% | -15%
COc1ccc(S(=O)(=O)NCc2cccnc2)cc1NC(=O)c1ccc(Cl)cc1 | -6% | . | -5% | ? | 3% | ?
COc1cccc(C(=O)NC2CC3CCCC(C2)N3S(=O)(=O)c2ccccc2)c1 (stereo not drawn) | -27% | -23% | -2% | ? | 1% | ?
COc1cccc(NC(=O)CN(C)C(=O)CSc2nc(C)cc(C)n2)c1 | 6% | . | 2% | ? | 17% | -28%
Cc1cc(/C=N/n2cnnc2)c(C)n1-c1ccccc1 | -5% | -13% | -13% | . | -7% | 2%
CCOC(=O)CN1C(=O)S/C(=C/C=C/c2ccc(N(C)C)cc2)C1=O | ? | 20% | 2% | -14% | ? | 105%
c1ccc(-n2nnnc2-c2cnc(-c3ccncc3)nc2-c2cccs2)cc1 | -24% | -34% | -48% | ? | -22% | 10µM*
COc1cc(-c2[nH]ncc2CN2CCN(c3cccc(C)n3)CC2)cc(OC)c1OC | 11µM* | 3% | -1% | 4.1µM* | -5% | 9.3µM*
CCc1ccccc1NC(=O)C1CCCN(c2ncnc3onc(-c4ccc(F)cc4)c23)C1 (stereo not drawn) | -6% | 3% | 3% | ? | -1% | ?
CCN(CC)CCn1c2c(c(SCC(=O)Nc3cccc4ccccc34)nc1=O)CCCC2 | -3% | . | . | -14% | 6% | ?
COc1ccccc1C1CC(c2ccc(NS(C)(=O)=O)cc2)=NN1C(=O)c1ccccc1 (stereo not drawn) | 15% | . | 0% | ? | -1% | 2.1µM*
C/C(=N\Nc1nc(-c2ccccn2)nc2ccccc12)c1ccc(F)cc1 | 4.5µM* | 6% | -1% | -33% | 73% | ?
COC(=O)c1ccc(CSc2nc3c(c(=O)n2-c2ccc(F)cc2)SCC3)o1 | ? | -30% | -18% | ? | -21% | ?
CCN(CC(=O)Nc1c(F)cccc1F)C(=O)/C=C/c1ccc(Br)s1 | 3% | . | 0% | -1% | 4% | -5%
O=[N+]([O-])c1ccc(N2CCN(c3ccccc3O)CC2)c(Cl)c1 | ? | ? | -30% | ? | ? | ?
COc1cccc(NC(=O)[C@@H]2CCC(=O)N2C2OC(=O)c3ccccc32)c1 (stereo partly drawn) | -3% | 4% | 6% | 19% | 8% | 32%
COc1cc(C(=O)NCc2nnc(SCC(=O)NC3CCCC3)o2)cc(OC)c1OC | 4% | 17% | 1% | 8.3µM* | 2% | 18%
Cc1cc(N(C)C)cc(C)c1N=Nc1cc[n+]([O-])cc1 | . | . | . | . | -7% | .
CC1(C)CC(NC(=O)COc2ccc(Br)cc2Cl)CC(C)(C)N1 | 25µM* | 10% | -1% | -22% | -1% | -9%
CC(O)CNCCNCc1c(OCc2ccccc2)ccc2ccccc12 (stereo not drawn) | ? | 5% | -3% | 2.3µM* | 3% | 1.9µM*
Cn1ncc2c(Nc3ccc(O)cc3)nc(Cl)nc21 | -12% | 1% | 1% | 82% | 7% | 48%
CCCc1nc(SCC(=O)c2ccc(OC)cc2)c2c(=O)n(C)c(=O)n(C)c2n1 | 13% | 5% | 3% | -1% | . | 17%
Cc1ccc([N+](=O)[O-])cc1NCC(=O)NN | 3% | 5% | 0% | 12% | 26% | 28%
CC(=O)n1c(Cl)c(NC(=O)CCl)c2ccccc21 | 14µM* | 0% | ? | 2.1µM* | -1% | .
CC1(C)C(=O)C=C(N2CCCCC2)c2ccccc21 | . | . | . | . | 12% | .

Source: PubChem BioAssay
